Laboratory results from PubChem BioAssay (NCATS).
Results filed as inconclusive are left out. Where a call stands in place of a potency, no number is given. The source made the active and inactive calls. Unless noted, the call rests on the fitted dose curve; in most records, active means well fitted inhibition curve with a large enough effect; inconclusive means small, poorly fitted or top-dose-only effect; inactive means no such curve, though single readings can be large or run the other way. Where a SMILES comes first, the peptide text is derived from it.

Test: Primary qHTS for small molecule stabilizers of the endoplasmic reticulum resident proteome: Secreted ER Calcium Modulated Protein (SERCaMP) assay (AID 1508630)
Details: SH-SY5Y GLuc-SERCaMP (Gaussia luciferase released on ER calcium loss) secretion, thapsigargin, luminescence; series mostly up to 38.4 µM
In short: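 GLuc-SERCaMP-expressing SH-SY5Y cells, pretreated 16 h with compound, are challenged with thapsigargin to empty ER calcium stores; after 4 h, coelenterazine is added directly to the medium and luminescence is imaged.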
For `CO/N=C(/C(=O)N[C@@H]1C(=O)N2C(C(=O)O)=C(Cn3nnc(C)n3)CS[C@H]12)c1csc(N)n1`, the Potency was “inactive”.
For `CC(C)(C)c1ccc(C(=O)CCCCl)cc1`, the Potency was “inactive”.
In the case of `CCN(CC)CC(=O)Nc1c(C)cccc1C(=O)OC`, the Potency is reported as “inactive”.
With `C=CC[N+]1([C@H]2C[C@H]3[C@@H]4CC[C@H]5C[C@H](OC(C)=O)[C@@H](N6CCCCC6)C[C@]5(C)[C@H]4CC[C@]3(C)[C@H]2OC(=O)CC)CCCCC1` the Potency was “inactive”.
In the case of `OCc1cccnc1`, the Potency is reported as “inactive”.
With `CC1(C)O[C@@H]2C[C@H]3[C@@H]4CCC5=CC(=O)C=C[C@]5(C)[C@@]4(F)[C@@H](O)C[C@]3(C)[C@]2(C(=O)CO)O1` the Potency was “inactive”.
With `CCOC(=O)N1CCC(n2c(=O)[nH]c3cc(Cl)ccc32)CC1` the Potency was “inactive”.
For `COc1ccc2nc(SCc3ncc(C)c(OC)c3C)[nH]c2c1`, the Potency was “inactive”.
With `CC(=O)O[C@H]1CC[C@@]2(C)C(=CC[C@@H]3[C@@H]2CC[C@]2(C)C(C(C)=O)=CC[C@@H]32)C1` the Potency was “inactive”.
With `O=C1Cc2cc(Cl)ccc2N1` the Potency was “inactive”.
For `CC(=O)N[C@@H](CO)C(=O)N[C@@H](CC(=O)O)C(=O)N[C@@H](CCCCN)C(=O)N1CCC[C@H]1C(=O)O` (Ac-SDKP-OH), the Potency was “inactive”.
For `CCC(=O)O[C@]1(C(=O)COC)[C@@H](C)C[C@H]2[C@@H]3CCC4=CC(=O)C=C[C@]4(C)C3(F)[C@@H](O)C[C@@]21C` (some centres undefined), the Potency was “inactive”.
In the case of `CN1N=C(C(N)=O)CCC1=O`, the Potency is reported as “inactive”.
With `CC(=O)OCC[N+](C)(C)C` the Potency was “inactive”.
With `CCCCCC(=O)O[C@]1(C(C)=O)CC[C@H]2[C@@H]3CCC4=CC(=O)CC[C@]4(C)[C@H]3CC[C@@]21C` the Potency was “inactive”.
In the case of `Nc1ncnc2nc[nH]c12`, the Potency is reported as “inactive”.
In the case of `O=C(Oc1ccccc1)c1ccccc1O`, the Potency is reported as “inactive”.
For `O=c1[nH]c2ccccc2c(=O)n1CCCl`, the Potency was “inactive”.
With `CCN1CCN(c2cc(-c3ccc(F)cc3)c3c(n2)CCCCCC3)CC1` the Potency was “inactive”.
With `CN1[C@@H]2CC[C@H]1CC(NC(=O)n1c(=O)[nH]c3ccccc31)C2` (some centres undefined) the Potency was “inactive”.
For `CNC(=O)c1cnn(-c2nc(N)c3ncn([C@@H]4O[C@H](CO)[C@@H](O)[C@H]4O)c3n2)c1`, the Potency was “inactive”.
With `Nc1ccc(C(=O)N2CC3CC(CN(Cc4ccccc4)C3)C2)cc1` the Potency was “inactive”.
With `COc1cc2c(cc1OC)C(=O)CC2` the Potency was “inactive”.
For `C/C(=C1\CCOC(=O)S1)N(C=O)Cc1cnc(C)nc1N`, the Potency was “inactive”.
For `CN1C(=O)CC(C)(c2ccccc2)C1=O` (centres undefined), the Potency was “inactive”.
In the case of `Cc1cccc(C)c1NC(=O)c1cc(S(N)(=O)=O)c(Cl)cc1O`, the Potency is reported as “inactive”.
With `NC(=O)NC1N=C([O][Al])NC1=O` (centres undefined) the Potency was “inactive”.
For `CC(C)Cc1ccc(C(C)C(=O)OCc2ccccn2)cc1` (centres undefined), the Potency was “inactive”.
In the case of `COc1ccc(CCC(C)=O)cc1`, the Potency is reported as “inactive”.
For `Nc1nc2ccccc2n1Cc1ccc(F)cc1`, the Potency was “inactive”.
For `CCC(C(=O)NC(=O)NC(C)=O)c1ccccc1` (centres undefined), the Potency was “inactive”.
In the case of `O=C(O)[C@H](O)[C@@H](O)[C@H](O[C@@H]1O[C@H](CO)[C@H](O)[C@H](O)[C@H]1O)[C@H](O)CO`, the Potency is reported as “inactive”.
In the case of `CC(C)(C)NCC(O)COc1ccccc1OCC1CCCO1` (centres undefined), the Potency is reported as “inactive”.
With `Cc1cccc(N(C)C(=S)Oc2ccc3c(c2)C2CCC3C2)c1` (centres undefined) the Potency was “inactive”.
In the case of `O=C(CCCl)NCCc1ccccc1`, the Potency is reported as “inactive”.
In the case of `[O-][n+]1cccc(/C(Cl)=N/OC[C@@H](O)CN2CCCCC2)c1`, the Potency is reported as “inactive”.
In the case of `Cc1cccc(OCC(O)CNC(C)(C)C)c1C` (centres undefined), the Potency is reported as “inactive”.

Test: A High-Content qHTS Against Drug Library for the Identification of Small Molecules that Inhibit DYT1 Early Onset Primary Dystonia-Associated Cell Pathology (AID 1645839; calls by dose curve)
Details: HEK293 Flp-In EGFP-delE TorsinA, punctate imaging, 48 h; series mostly up to 46.1 µM
In short: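 In this high-content image screen, delE TorsinA mislocalization in inducible Flp-In 293 cells is scored as %pathology, with cell count serving as the counterscreen. Compound exposure lasts 48 h under tetracycline induction in reduced-serum medium.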
In the case of `CO/N=C(/C(=O)N[C@@H]1C(=O)N2C(C(=O)O)=C(Cn3nnc(C)n3)CS[C@H]12)c1csc(N)n1`, the Potency is reported as “inactive”.
In the case of `CC(C)(C)c1ccc(C(=O)CCCCl)cc1`, the Potency is reported as “inactive”.
For `CCN(CC)CC(=O)Nc1c(C)cccc1C(=O)OC`, the Potency was “inactive”.
With `C=CC[N+]1([C@H]2C[C@H]3[C@@H]4CC[C@H]5C[C@H](OC(C)=O)[C@@H](N6CCCCC6)C[C@]5(C)[C@H]4CC[C@]3(C)[C@H]2OC(=O)CC)CCCCC1` the Potency was “inactive”.
In the case of `OCc1cccnc1`, the Potency is reported as “inactive”.
With `CC1(C)O[C@@H]2C[C@H]3[C@@H]4CCC5=CC(=O)C=C[C@]5(C)[C@@]4(F)[C@@H](O)C[C@]3(C)[C@]2(C(=O)CO)O1` the Potency was “inactive”.
With `CCOC(=O)N1CCC(n2c(=O)[nH]c3cc(Cl)ccc32)CC1` the Potency was “inactive”.
In the case of `COc1ccc2nc(SCc3ncc(C)c(OC)c3C)[nH]c2c1`, the Potency is reported as “inactive”.
With `CC(=O)O[C@H]1CC[C@@]2(C)C(=CC[C@@H]3[C@@H]2CC[C@]2(C)C(C(C)=O)=CC[C@@H]32)C1` the Potency was “inactive”.
With `O=C1Cc2cc(Cl)ccc2N1` the Potency was “inactive”.
With `CC(=O)N[C@@H](CO)C(=O)N[C@@H](CC(=O)O)C(=O)N[C@@H](CCCCN)C(=O)N1CCC[C@H]1C(=O)O` (Ac-SDKP-OH) the Potency was “inactive”.
For `CCC(=O)O[C@]1(C(=O)COC)[C@@H](C)C[C@H]2[C@@H]3CCC4=CC(=O)C=C[C@]4(C)C3(F)[C@@H](O)C[C@@]21C` (some centres undefined), the Potency was “inactive”.
For `CN1N=C(C(N)=O)CCC1=O`, the Potency was “inactive”.
With `CC(=O)OCC[N+](C)(C)C` the Potency was “inactive”.
In the case of `CCCCCC(=O)O[C@]1(C(C)=O)CC[C@H]2[C@@H]3CCC4=CC(=O)CC[C@]4(C)[C@H]3CC[C@@]21C`, the Potency is reported as “inactive”.
In the case of `Nc1ncnc2nc[nH]c12`, the Potency is reported as “inactive”.
With `O=C(Oc1ccccc1)c1ccccc1O` the Potency was “inactive”.
For `O=c1[nH]c2ccccc2c(=O)n1CCCl`, the Potency was “inactive”.
With `CCN1CCN(c2cc(-c3ccc(F)cc3)c3c(n2)CCCCCC3)CC1` the Potency was “inactive”.
For `CN1[C@@H]2CC[C@H]1CC(NC(=O)n1c(=O)[nH]c3ccccc31)C2` (some centres undefined), the Potency was “inactive”.
In the case of `CNC(=O)c1cnn(-c2nc(N)c3ncn([C@@H]4O[C@H](CO)[C@@H](O)[C@H]4O)c3n2)c1`, the Potency is reported as “inactive”.
With `Nc1ccc(C(=O)N2CC3CC(CN(Cc4ccccc4)C3)C2)cc1` the Potency was “inactive”.
In the case of `COc1cc2c(cc1OC)C(=O)CC2`, the Potency is reported as “inactive”.
With `C/C(=C1\CCOC(=O)S1)N(C=O)Cc1cnc(C)nc1N` the Potency was “inactive”.
For `CN1C(=O)CC(C)(c2ccccc2)C1=O` (centres undefined), the Potency was “inactive”.
In the case of `Cc1cccc(C)c1NC(=O)c1cc(S(N)(=O)=O)c(Cl)cc1O`, the Potency is reported as “inactive”.
For `NC(=O)NC1N=C([O][Al])NC1=O` (centres undefined), the Potency was “inactive”.
For `CC(C)Cc1ccc(C(C)C(=O)OCc2ccccn2)cc1` (centres undefined), the Potency was “inactive”.
For `COc1ccc(CCC(C)=O)cc1`, the Potency was “inactive”.
With `Nc1nc2ccccc2n1Cc1ccc(F)cc1` the Potency was “inactive”.
With `CCC(C(=O)NC(=O)NC(C)=O)c1ccccc1` (centres undefined) the Potency was “inactive”.
For `O=C(O)[C@H](O)[C@@H](O)[C@H](O[C@@H]1O[C@H](CO)[C@H](O)[C@H](O)[C@H]1O)[C@H](O)CO`, the Potency was “inactive”.
For `CC(C)(C)NCC(O)COc1ccccc1OCC1CCCO1` (centres undefined), the Potency was “inactive”.
For `Cc1cccc(N(C)C(=S)Oc2ccc3c(c2)C2CCC3C2)c1` (centres undefined), the Potency was “inactive”.
In the case of `O=C(CCCl)NCCc1ccccc1`, the Potency is reported as “inactive”.
For `[O-][n+]1cccc(/C(Cl)=N/OC[C@@H](O)CN2CCCCC2)c1`, the Potency was “inactive”.
With `Cc1cccc(OCC(O)CNC(C)(C)C)c1C` (centres undefined) the Potency was “inactive”.
